5 molecules from PubChem BioAssay (EPA / NIEHS) can be followed below.

Assay [1] is described as follows: CEETOX_H295R_DOC: CeeTox H295R High-throughput Steroidogenesis Assay for DOC (AID 2283439). To be noted: actives raise or lower the signal. An outline of the steps: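 Secreted DOC was quantified from H295R media by HPLC-MS/MS after 48 h chemical exposure following 48 h forskolin (10 uM) prestimulation. Values were fitted in both directions relative to DMSO, the negative control and baseline.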

Assay [2] is described as follows: CEETOX_H295R_ESTRADIOL: CeeTox H295R High-throughput Steroidogenesis Assay for Estradiol (AID 2283440).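 Note: estradiol secreted into medium quantified by LC-MS/MS after dansyl derivatisation.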 Particulars: actives raise or lower the signal. In short, it runs like this:
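H295R adrenocortical cells were prestimulated with 10 uM forskolin for 48 h, then exposed to test chemical in 0.1% DMSO for 48 h. Medium estradiol was extracted with MTBE, dansyl-derivatized and quantified by HPLC-MS/MS; bidirectional fit versus DMSO.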

A short description of assay [3]: CEETOX_H295R_ESTRONE: CeeTox H295R High-throughput Steroidogenesis Assay for Estrone (AID 2283441).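 Note: estrone secreted into medium measured by LC-MS/MS after dansyl derivatization.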 Particulars: actives raise or lower the signal. In short, it runs like this:
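H295R cells; 48 h forskolin (10 uM) prestimulation; 48 h compound exposure, 0.1% DMSO final. Medium estrone: MTBE extraction, dansyl derivatization, HPLC-MS/MS. Bidirectional fit vs DMSO.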

The nature of assay [4]: CEETOX_H295R_PROG: CeeTox H295R High-throughput Steroidogenesis Assay for Progesterone (PROG) (AID 2283442).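 For AC50: human H295R adrenal cells primed with 10 µM forskolin before dosing.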 Particulars: actives raise or lower the signal. In short, it runs like this:
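H295R human adrenal cells were prestimulated with 10 uM forskolin for 48 h, then exposed to test chemical (0.1% DMSO final) for 48 h. Medium progesterone was MTBE-extracted and quantified by HPLC-MS/MS, with bidirectional fitting against DMSO.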

Read-out in assay [5]: Tumor necrosis factor receptor superfamily member 6 (Homo sapiens) (UniProt P25445)
Description: LTEA_HepaRG_FAS: Life Technologies and Expression Analysis (LTEA) Assay for Fas cell surface death receptor (FAS) using HepaRG (AID 2283447). To be noted: mRNA level, 48 h; actives raise or lower the signal. In short, it runs like this:
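Differentiated HepaRG cells in serum-free induction medium were exposed 48 h to 8 half-log concentrations up to 100 uM in 0.5% DMSO, in duplicate. FAS mRNA was measured by qRT-PCR normalised to ACTB, GAPDH and POLR2A; bidirectional fit versus DMSO.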

Read-out in assay [6]: Fatty acid synthase (Homo sapiens) (UniProt P49327)
In words: LTEA_HepaRG_FASN: Life Technologies and Expression Analysis (LTEA) Assay for Fatty Acid Synthase (FASN) using HepaRG (AID 2283448). Particulars: mRNA level, 48 h; actives raise or lower the signal. In short, it runs like this:
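Transcript-level assay: HepaRG liver cells are treated for 48 h across an eight-point range topping at 100 uM, and FASN mRNA, normalized to three housekeeping genes, is compared with DMSO controls in both directions.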

Read-out in assay [7]: Cyclin D2 (CCND2), CCND2 (gene 894)
In words: LTEA_HepaRG_CCND2: Life Technologies and Expression Analysis (LTEA) Assay for Cyclin D2 (CCND2) using HepaRG (AID 2283449).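 Note: CCND2 transcript measured by TaqMan qRT-PCR and normalised to three housekeeping genes.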 Particulars: mRNA level, 48 h; actives raise or lower the signal. In short, it runs like this: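 Chemicals in 0.5% DMSO, eight half-log concentrations from 100 uM top, were applied in duplicate for 48 h to human HepaRG cells in serum-free induction medium. CCND2 mRNA by TaqMan qRT-PCR, normalised to ACTB/GAPDH/POLR2A; bidirectional fit versus DMSO.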

Read-out in assay [8]: Cyclin Dependent Kinase Inhibitor 1A (CDKN1A), CDKN1A (gene 1026)
Description: LTEA_HepaRG_CDKN1A: Life Technologies and Expression Analysis (LTEA) Assay for Cyclin Dependent Kinase Inhibitor 1A (CDKN1A) using HepaRG (AID 2283450). To be noted: mRNA level, 48 h; actives raise or lower the signal. An outline of the steps:
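Differentiated human HepaRG cells, pre-cultured 48 h, were exposed in duplicate for 48 h in serum-free induction medium to eight half-log concentrations up to 100 uM (0.5% DMSO). CDKN1A mRNA was measured by qRT-PCR, normalized to ACTB/GAPDH/POLR2A, bidirectionally fitted versus DMSO.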

Read-out in assay [9]: flavin-containing dimethylaniline monooxygenases 3 (FMO3), FMO3 (gene 2328)
Description: LTEA_HepaRG_FMO3: Life Technologies and Expression Analysis (LTEA) Assay for flavin-containing dimethylaniline monooxygenases 3 (FMO3) using HepaRG (AID 2283453). To be noted: mRNA level, 48 h; actives raise or lower the signal. In short, it runs like this:
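HepaRG, 48 h exposure, 8-pt half-log series from 100 uM, 0.5% DMSO vehicle, duplicates; FMO3 transcript by Fluidigm TaqMan qRT-PCR, housekeeping-normalized; gain/loss fit vs DMSO.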

Read-out in assay [10]: Cytochrome P450 (CYP1A1), CYP1A1 (gene 1543)
Description: LTEA_HepaRG_CYP1A1: Life Technologies and Expression Analysis (LTEA) Assay for Cytochrome P450 (CYP1A1) using HepaRG (AID 2283454). To be noted: mRNA level, 48 h; actives raise or lower the signal. An outline of the steps:
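Differentiated HepaRG cells in serum-free induction medium were exposed in duplicate for 48 h to eight half-log concentrations up to 100 uM in 0.5% DMSO. CYP1A1 mRNA was quantified by TaqMan qRT-PCR, normalized to ACTB, GAPDH and POLR2A.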

Read-out in assay [11]: CFLAR gene, CFLAR (gene 8837)
In words: LTEA_HepaRG_CFLAR: Life Technologies and Expression Analysis (LTEA) Assay for CFLAR gene using HepaRG (AID 2283455). Particulars: mRNA level, 48 h; actives raise or lower the signal. An outline of the steps:
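Differentiated HepaRG cells in serum-free induction medium were exposed 48 h in duplicate to eight half-log concentrations up to 100 uM in 0.5% DMSO; mRNA measured by TaqMan qRT-PCR, normalized to ACTB, GAPDH, POLR2A; bidirectional fitting versus DMSO.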

Read-out in assay [12]: Forkhead box O1 (FOXO1), FOXO1 (gene 2308)
Description: LTEA_HepaRG_FOXO1: Life Technologies and Expression Analysis (LTEA) Assay for Forkhead box O1 (FOXO1) using HepaRG (AID 2283456). Particulars: mRNA level, 48 h; actives raise or lower the signal. An outline of the steps:
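Differentiated HepaRG cells, in serum-free induction medium with 0.5% DMSO, exposed 48 h in duplicate to 8-point half-log series from 100 uM. FOXO1 mRNA measured by TaqMan qRT-PCR, normalized to ACTB, GAPDH, POLR2A; bidirectional fit versus DMSO.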

Read-out in assay [13]: growth arrest and DNA damage 45 (GADD45A), GADD45A (gene 1647)
In words: LTEA_HepaRG_GADD45A: Life Technologies and Expression Analysis (LTEA) Assay for growth arrest and DNA damage 45 (GADD45A) using HepaRG (AID 2283458). Particulars: mRNA level, 48 h; actives raise or lower the signal. In short, it runs like this: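 Human HepaRG liver cells are treated in duplicate for 48 h with chemicals in 0.5% DMSO, highest concentration 100 uM. Expression is read by qRT-PCR and analyzed in both directions against vehicle.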

Read-out in assay [14]: Forkhead box O3 (FOXO3), FOXO3 (gene 2309)
Description: LTEA_HepaRG_FOXO3: Life Technologies and Expression Analysis (LTEA) Assay for Forkhead box O3 (FOXO3) using HepaRG (AID 2283459). To be noted: mRNA level, 48 h; actives raise or lower the signal. In short, it runs like this: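 Differentiated human HepaRG cells, 48 h post-plating, exposed in duplicate for 48 h in serum-free induction medium; 8-point half-log series from 100 uM in 0.5% DMSO. FOXO3 mRNA by TaqMan qRT-PCR, normalized to ACTB/GAPDH/POLR2A; bidirectional fit versus DMSO.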

Read-out in assay [15]: ABC Transporter (ABCB1), ABCB1 (gene 5243)
Description: LTEA_HepaRG_ABCB1: Life Technologies and Expression Analysis (LTEA) Assay for ABC Transporter (ABCB1) using HepaRG (AID 2283460). Particulars: mRNA level, 48 h; actives raise or lower the signal. In short, it runs like this:
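HepaRG cells exposed in duplicate for 48 h in serum-free induction medium to eight half-log concentrations up to 100 uM in 0.5% DMSO. ABCB1 mRNA quantified by qRT-PCR, normalised to ACTB, GAPDH and POLR2A; fitted bidirectionally versus DMSO.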

Read-out in assay [16]: growth arrest and DNA damage 45 (GADD45B), GADD45B (gene 4616)
In words: LTEA_HepaRG_GADD45B: Life Technologies and Expression Analysis (LTEA) Assay for growth arrest and DNA damage 45 (GADD45B) using HepaRG (AID 2283461). Particulars: mRNA level, 48 h; actives raise or lower the signal. In short, it runs like this: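 Differentiated HepaRG cells, plated 48 h then switched to serum-free induction medium, were exposed 48 h in duplicate to eight half-log concentrations from 100 uM in 0.5% DMSO; mRNA quantified by qRT-PCR, normalized to ACTB/GAPDH/POLR2A, bidirectional fit versus DMSO.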

Read-out in assay [17]: catalase (CAT), CAT (gene 847)
Description: LTEA_HepaRG_CAT: Life Technologies and Expression Analysis (LTEA) Assay for catalase (CAT) using HepaRG (AID 2283452). To be noted: mRNA level, 48 h; actives raise or lower the signal. In short, it runs like this:
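HepaRG cells in serum-free induction medium, 0.5% DMSO vehicle, exposed 48 h in duplicate over 8 half-log concentrations from 100 uM. CAT mRNA measured by qRT-PCR, normalized to ACTB, GAPDH, POLR2A; bidirectional fit versus DMSO.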

Read-out in assay [18]: Cyclin D1 (CCND1), CCND1 (gene 595)
Description: LTEA_HepaRG_CCND1: Life Technologies and Expression Analysis (LTEA) Assay for Cyclin D1 (CCND1) using HepaRG (AID 2283451). To be noted: mRNA level, 48 h; actives raise or lower the signal. In short, it runs like this: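 Differentiated human HepaRG cells in serum-free induction medium were exposed 48 h to eight half-log concentrations up to 100 uM in 0.5% DMSO; mRNA quantified by TaqMan qRT-PCR, normalized to ACTB, GAPDH, POLR2A, fitted bidirectionally versus DMSO.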

Assay [19] is described as follows: CEETOX_H295R_TESTO: CeeTox H295R High-throughput Steroidogenesis Assay for Testosterone (TESTO) (AID 2283457).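 Note: cells exposed to chemicals for 48 h before medium collection.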 Particulars: actives raise or lower the signal. An outline of the steps: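 H295R human adrenal cells in DMEM/F12 with ITS+ and Nu-Serum, exposed to chemicals for 48 h. Testosterone in medium measured by MTBE extraction, reverse-phase HPLC-MS/MS; bidirectional fit versus DMSO baseline. MTT viability checked in same wells.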

In general, AC50 refers to the concentration at which the activity in the assay is half-maximal.

Where “and” joins values, the source holds several entries; their conditions need not be identical. Identical values can stand only once. Some compounds were tested as several samples or in several runs, with calls that do not always agree. Calls of active or inactive are those of the source. Rule for the calls: active = hit-call score of the fitted dose curve at least 0.9, where 1 is the maximum; inactive = score below 0.9.

Sequence of Fatty acid synthase (Homo sapiens) (P49327 whole entry, looked up): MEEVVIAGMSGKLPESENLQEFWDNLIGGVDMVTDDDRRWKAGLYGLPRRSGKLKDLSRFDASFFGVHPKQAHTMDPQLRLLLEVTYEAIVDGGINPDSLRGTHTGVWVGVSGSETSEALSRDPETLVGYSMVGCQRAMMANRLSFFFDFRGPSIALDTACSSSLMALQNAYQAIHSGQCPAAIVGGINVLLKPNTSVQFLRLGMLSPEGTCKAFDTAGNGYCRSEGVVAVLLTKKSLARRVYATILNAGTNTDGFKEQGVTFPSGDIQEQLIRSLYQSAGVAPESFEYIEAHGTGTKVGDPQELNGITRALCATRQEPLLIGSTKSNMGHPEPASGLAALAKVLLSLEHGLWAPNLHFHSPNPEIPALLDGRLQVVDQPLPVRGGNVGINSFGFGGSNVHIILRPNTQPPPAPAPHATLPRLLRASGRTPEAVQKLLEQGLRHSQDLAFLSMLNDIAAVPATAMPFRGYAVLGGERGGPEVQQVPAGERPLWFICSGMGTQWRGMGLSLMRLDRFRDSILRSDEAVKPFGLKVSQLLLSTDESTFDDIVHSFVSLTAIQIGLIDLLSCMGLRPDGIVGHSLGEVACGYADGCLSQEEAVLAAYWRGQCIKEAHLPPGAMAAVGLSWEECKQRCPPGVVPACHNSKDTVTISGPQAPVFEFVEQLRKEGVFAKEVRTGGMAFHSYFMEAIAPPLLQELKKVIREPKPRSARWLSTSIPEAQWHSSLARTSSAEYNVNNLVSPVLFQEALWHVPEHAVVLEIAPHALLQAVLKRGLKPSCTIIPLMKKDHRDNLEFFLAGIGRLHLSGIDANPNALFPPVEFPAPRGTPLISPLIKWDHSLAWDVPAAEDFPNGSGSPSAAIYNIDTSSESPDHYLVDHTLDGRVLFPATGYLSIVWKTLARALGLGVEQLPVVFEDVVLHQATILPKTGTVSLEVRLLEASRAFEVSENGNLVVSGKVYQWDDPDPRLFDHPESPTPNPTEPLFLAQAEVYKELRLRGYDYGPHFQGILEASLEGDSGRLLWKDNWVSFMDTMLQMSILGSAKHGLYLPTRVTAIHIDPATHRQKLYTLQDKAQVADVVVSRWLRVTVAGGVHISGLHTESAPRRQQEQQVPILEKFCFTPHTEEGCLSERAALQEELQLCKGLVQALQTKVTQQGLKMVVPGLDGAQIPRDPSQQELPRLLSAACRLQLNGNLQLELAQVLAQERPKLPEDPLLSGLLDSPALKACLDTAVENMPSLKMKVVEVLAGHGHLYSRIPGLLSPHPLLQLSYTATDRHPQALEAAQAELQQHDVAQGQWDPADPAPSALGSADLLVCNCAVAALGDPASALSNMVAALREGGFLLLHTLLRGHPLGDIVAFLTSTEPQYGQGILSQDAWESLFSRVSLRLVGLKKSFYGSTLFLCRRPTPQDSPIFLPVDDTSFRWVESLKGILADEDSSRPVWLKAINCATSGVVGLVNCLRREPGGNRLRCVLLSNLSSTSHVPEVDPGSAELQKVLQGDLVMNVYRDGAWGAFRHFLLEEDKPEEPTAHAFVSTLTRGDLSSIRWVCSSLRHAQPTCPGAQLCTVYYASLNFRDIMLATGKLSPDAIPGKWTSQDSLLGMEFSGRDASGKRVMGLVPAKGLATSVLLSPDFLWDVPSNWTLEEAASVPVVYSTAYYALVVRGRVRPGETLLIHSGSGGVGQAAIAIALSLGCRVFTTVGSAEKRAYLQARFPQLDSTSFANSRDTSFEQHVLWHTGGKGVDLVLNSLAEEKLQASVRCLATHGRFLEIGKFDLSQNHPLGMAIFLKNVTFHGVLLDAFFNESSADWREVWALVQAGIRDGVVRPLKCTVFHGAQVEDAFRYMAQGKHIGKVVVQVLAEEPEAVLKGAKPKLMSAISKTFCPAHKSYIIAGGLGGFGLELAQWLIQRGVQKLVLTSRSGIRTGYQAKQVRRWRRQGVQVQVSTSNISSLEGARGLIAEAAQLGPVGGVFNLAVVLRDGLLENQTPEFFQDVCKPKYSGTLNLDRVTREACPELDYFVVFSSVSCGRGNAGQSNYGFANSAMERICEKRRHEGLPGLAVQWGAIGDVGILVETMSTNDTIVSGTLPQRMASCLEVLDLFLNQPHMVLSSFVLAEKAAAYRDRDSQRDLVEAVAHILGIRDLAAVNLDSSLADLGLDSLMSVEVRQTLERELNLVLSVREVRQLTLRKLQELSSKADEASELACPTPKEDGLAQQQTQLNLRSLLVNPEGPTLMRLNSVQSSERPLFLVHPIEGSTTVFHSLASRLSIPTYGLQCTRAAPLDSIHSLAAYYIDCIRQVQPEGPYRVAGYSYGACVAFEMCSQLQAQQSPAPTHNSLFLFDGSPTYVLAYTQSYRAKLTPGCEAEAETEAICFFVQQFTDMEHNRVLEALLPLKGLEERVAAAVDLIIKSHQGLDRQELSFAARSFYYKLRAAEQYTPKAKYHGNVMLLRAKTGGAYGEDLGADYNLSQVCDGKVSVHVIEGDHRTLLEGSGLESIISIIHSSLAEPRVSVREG

Turning to `CC(C)N(C(=O)COc1nnc(C(F)(F)F)s1)c1ccc(F)cc1`, the molecule was classed as inactive in assay [1], in assay [2], in [3], in assay [4], in assay [5] and in assay [6]. Also, the result in assay [7], in assay [8], in assay [11], in assay [12], in assay [13] and in [14] was inactive. Moreover, the result in assay [15] and in assay [16] was inactive. Also, the AC50 was 40.7 µM (active) in assay [9] and 50 µM (active) in [10].

Turning to `COc1nn(CSP(=S)(OC)OC)c(=O)s1`, the AC50 is 40.2 µM (active) in assay [1]; 11.5 µM (active) in assay [2]; 21.4 µM (active) in [3]; 38.2 µM (active) in assay [4]; 24.3 µM (active) in assay [10]. The outcome in [5], in assay [6], in [7], in [8], in assay [17] and in [9] was inactive. For the same molecule, the outcome in [11], in assay [12], in assay [13], in assay [14], in [15] and in [16] was inactive.

For the molecule `CCc1ccc(C(=O)NN(C(=O)c2cc(C)cc(C)c2)C(C)(C)C)cc1`, the molecule was classed as inactive in [1], in assay [2], in assay [3], in [4], in assay [5] and in assay [6]. Also, the result in assay [7], in [8], in assay [18], in assay [17], in assay [10] and in assay [11] was inactive. The result in assay [12], in [13], in [14] and in [16] was inactive. Also, the AC50 in assay [9] is 81.9 µM (active); in [15] it was 13.3 µM (active).

For the molecule `Oc1ccc(Cl)cc1Cc1ccccc1`, the AC50 in [1] was 39.9 µM (active); in [6], 87.9 µM (active) and 74.3 µM (active) and 81.6 µM (active); in assay [10], 84.7 µM (active) and 81.3 µM (active) and 84.4 µM (active); in assay [11] it was 82.3 µM (active); in [19] it was 78 µM (active); in assay [14], 91.5 µM (active) and 87.9 µM (active). The outcome in assay [4], in assay [5], in assay [7], in [8], in assay [17] and in assay [9] was inactive. Besides, the result in assay [11], in assay [12], in assay [13], in assay [14], in [15] and in assay [16] was inactive.

Turning to `O=C(O)COc1ccc(Cl)cc1Cl`, the molecule was classed as inactive in assay [1], in [4], in assay [5], in [6], in assay [7] and in assay [8]. The molecule was classed as inactive in assay [17], in assay [9], in assay [11], in assay [12], in [13] and in assay [14]. Also, the molecule was classed as inactive in assay [15] and in assay [16]. The AC50 in assay [10] was 43.4 µM (active).
